Bioassay records deposited in PubChem BioAssay by Johns Hopkins Ion Channel Center.
KCNQ2 block – inhibitors of rat KCNQ2 potassium channel. O88943. CHO-K1 KCNQ2, FluxOR thallium flux, 20 min; active compounds read low. B-score at 10 µM. hit rate 1.1% among 310,000;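 active = fluorescence ratio B-score at most minus 3 library SDs, with starting brightness B-score within 2 library SDs, cut at about -5.5 in these data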
Target sequence (O88943 whole entry, looked up): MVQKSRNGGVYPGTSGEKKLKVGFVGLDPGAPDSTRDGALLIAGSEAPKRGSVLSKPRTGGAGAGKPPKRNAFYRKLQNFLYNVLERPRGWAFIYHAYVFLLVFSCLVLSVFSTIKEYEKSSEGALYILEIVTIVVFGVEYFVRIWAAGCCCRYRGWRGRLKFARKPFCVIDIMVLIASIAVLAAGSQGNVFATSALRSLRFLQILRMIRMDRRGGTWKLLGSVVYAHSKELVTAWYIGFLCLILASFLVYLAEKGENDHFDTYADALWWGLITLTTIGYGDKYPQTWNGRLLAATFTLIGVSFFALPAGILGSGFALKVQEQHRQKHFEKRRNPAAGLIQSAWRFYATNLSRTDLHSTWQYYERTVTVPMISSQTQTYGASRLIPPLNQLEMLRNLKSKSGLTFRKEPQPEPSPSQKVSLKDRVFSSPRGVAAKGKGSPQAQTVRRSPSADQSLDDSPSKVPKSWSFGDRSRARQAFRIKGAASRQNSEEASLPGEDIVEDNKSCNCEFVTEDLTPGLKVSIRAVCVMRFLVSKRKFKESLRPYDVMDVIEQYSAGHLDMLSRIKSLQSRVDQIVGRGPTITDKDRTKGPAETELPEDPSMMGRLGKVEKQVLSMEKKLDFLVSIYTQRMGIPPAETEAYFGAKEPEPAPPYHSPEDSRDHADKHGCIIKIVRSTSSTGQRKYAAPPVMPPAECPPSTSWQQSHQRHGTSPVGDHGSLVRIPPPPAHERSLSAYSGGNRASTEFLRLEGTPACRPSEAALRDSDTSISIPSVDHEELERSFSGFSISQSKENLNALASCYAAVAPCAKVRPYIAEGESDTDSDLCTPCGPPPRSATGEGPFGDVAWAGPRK
KCNQ2 pot – enhances the rat KCNQ2 potassium channel; hit rate 0.54% among 310,000; AID 2239; O88943; CHO-K1 KCNQ2, FluxOR thallium flux fluorescence; active compounds read high; B-score at 10 µM;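 active = fluorescence ratio B-score at least 3 SD of library B-scores, with initial fluorescence B-score within 3 of them, cut at about 5.3 in these data; same plate scores as AID 2156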;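 also: B-score of peak minus minimum over baseline fluorescence ratio after K+ and Tl+ stimulus; positive B-score means potentiation of KCNQ2 with more thallium influx and brighter signal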
KCNQ2 block conf – confirmation of rat KCNQ2 potassium channel inhibitors. hit rate 57% among 1,000. KCNQ2-expressing cells, thallium flux, inhibition; active compounds read low. AID 493025. shares compounds with KCNQ2 block. activity change, negative = inhibition, % at 10 µM
KCNQ1 spec – KCNQ2 inhibitor that also affects human KCNQ1 channel. KCNQ1-expressing cells, FluxOR thallium flux fluorescence; active compounds read low. hit rate 15% among 1,000. shares compounds with KCNQ2 block. AID 493026. activity change, negative = inhibition, % at 10 µM;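 active = activity change at least 3 SD of negative controls below their mean in both duplicate wells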;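 also: CHO cells stably transfected with KCNQ1 and depolarized by potassium stimulus; peak minus minimum fluorescence over baseline after thallium addition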
CHO Tl ctr – counter-screen for KCNQ2 inhibitors: effect in parental CHO cells. shares compounds with KCNQ2 block. activity change, % at 10 µM. hit rate 14% among 1,000. thallium flux counter-screen; active compounds read low. AID 493029
KCNQ2 inh confirm – blocks rat KCNQ2 current in automated patch clamp. KCNQ2-expressing cells. hit rate 49% among 550. shares compounds with KCNQ2 block. AID 588531. calls only at 10 µM
Each line names hits and unclear results; the compound was inactive in the other large screens (follow-up assays come after a bar, where shown). Shown are actives, neighbours in structure and some others; about 1.6% of the full set was active somewhere. Unless noted, no rule for the calls is given here.

Cc1cc(C)c(S(=O)(=O)N(C)c2ccccc2)c(C)c1	KCNQ2 block -7.47 | KCNQ2 block conf -31.0% | KCNQ1 spec inactive | CHO Tl ctr inactive | KCNQ2 inh confirm inactive
O=C(/C=C/c1ccc(F)cc1)Nc1cc(S(=O)(=O)N2CCOCC2)ccc1N1CCCC1	none (no result: KCNQ2 pot)
COc1ccc(N2C(C(C)=O)=NN(c3ccccc3)C2c2cccs2)cc1 (centres undefined)	KCNQ2 block -7.2 | KCNQ2 block conf -32% | KCNQ1 spec -37% | CHO Tl ctr -25% | KCNQ2 inh confirm inactive
CC(=O)c1c(C)[nH]c(C(=O)OCC(=O)c2c(N)n(C)c(=O)n(C)c2=O)c1C	none (no result: KCNQ2 pot)
COc1ccc(CCNCC(O)Cn2c3ccccc3c3ccccc32)cc1OC (centres undefined)	KCNQ2 block -7 | KCNQ2 block conf -24% | KCNQ1 spec inactive | CHO Tl ctr inactive | KCNQ2 inh confirm inactive
Cc1ccc(Cl)cc1N(CC(=O)NC(C)c1ccccc1)S(C)(=O)=O (centres undefined)	none (no result: KCNQ2 pot)
COc1ccc(OCCNS(=O)(=O)c2ccc3oc4ccccc4c3c2)cc1	none
CC1=C(C(=O)OC2CCCCC2)C(c2ccc(N(C)C)cc2)NC(=O)N1 (centres undefined)	none (no result: KCNQ2 pot)
CCOc1ccccc1NC(=O)c1cc(SC)ccc1Cl	none (no result: KCNQ2 pot)
Cc1cc(C)c2c(=O)n(CC(=O)NCCCN3CCOCC3)sc2n1	none
CCc1ccc(-n2cccc2/C=C2/C(=N)N3C(=NC2=O)SN=C3S(C)(=O)=O)cc1	KCNQ2 block -10 | KCNQ2 block conf -39% | KCNQ1 spec -41% | CHO Tl ctr -35% | KCNQ2 inh confirm inactive
CCc1ccccc1NC(=O)CN(C)C(=O)CSc1nn(-c2ccc(F)cc2)c(=S)s1	none (no result: KCNQ2 pot)
COC(=O)C[C@H]1c2cc(C(F)(F)F)ccc2S(=O)(=O)N1Cc1ccccc1OC	none (no result: KCNQ2 pot)
COc1cc(C(=O)Nc2cc(-c3ccccc3)[nH]n2)cc(OC)c1OC	KCNQ2 block -6.6 | KCNQ2 block conf -25% | KCNQ1 spec inactive | CHO Tl ctr inactive | KCNQ2 inh confirm inactive
O=C(Nc1ccccc1)N1N=C(c2ccc(F)cc2)CC1c1ccc(F)cc1 (centres undefined)	KCNQ2 block -6.72 | KCNQ2 block conf inactive | KCNQ1 spec inactive | CHO Tl ctr inactive
c1ccc(-c2n[nH]c(-c3ccccc3)c2-c2nc3ccccc3[nH]2)cc1	KCNQ2 block -9.2 | KCNQ2 block conf -36% | KCNQ1 spec inactive | CHO Tl ctr inactive | KCNQ2 inh confirm active
CC1(C)SC(=S)N(/N=C/c2ccc(O)cc2)C1N(O)C(=O)Nc1ccc([N+](=O)[O-])cc1 (centres undefined)	KCNQ2 block -7.5
Cc1ccc(OCc2nc(C#N)c(N3CCN(Cc4ccccc4)CC3)o2)cc1	KCNQ2 block -7.8 | KCNQ2 block conf inactive | KCNQ1 spec inactive | CHO Tl ctr inactive
C=CCn1c(=N)n(CC(=O)c2ccc(Br)s2)c2ccccc21	none
COc1ccc(Cl)cc1C(=O)NC(=S)Nc1ccccc1N1CCOCC1	KCNQ2 block -12 | KCNQ2 block conf -28% | KCNQ1 spec inactive | CHO Tl ctr inactive | KCNQ2 inh confirm active
Cn1c(-c2ccc3c(c2)OCO3)cnc1NCc1cccc(Cl)c1	KCNQ2 block -9 | KCNQ2 block conf inactive | KCNQ1 spec inactive | CHO Tl ctr inactive
CCOc1ccc(N2CC(O)=C(c3ccccc3)C2=N)cc1	none
CCOc1ccc(/C=N/Nc2nc(C)cs2)c(O)c1	none (no result: KCNQ2 pot)
CCCCOC(=O)/C(=C/C=C/c1ccccc1)NC(=O)c1ccccc1	KCNQ2 block -6.86 | KCNQ2 block conf -25.0% | KCNQ1 spec inactive | CHO Tl ctr inactive | KCNQ2 inh confirm inactive
CCCCNC(=O)c1ccccc1SCc1c(C)noc1C	none
Nc1nnc(SCC(=O)NC2CCCCCC2)s1	none (no result: KCNQ2 pot)
Cc1cc(C)cc(NC(=O)[C@@H](NC(=O)c2ccco2)C(C)C)c1	none
Nc1cc(-c2ccc(Cl)cc2)nn1S(=O)(=O)c1cccc2nsnc12	none
CCC(C)(C)n1nnnc1C(c1cc2cccc(C)c2[nH]c1=O)N1CCCC1 (centres undefined)	none (no result: KCNQ2 pot)
COC(=O)Cc1nnc(SCC(=O)Nc2ccccc2)c2ccccc12	none
CC(C(=O)N1CCCCC1)n1ncn2cccc2c1=O (centres undefined)	none
CCc1nc2ccccc2c(C(=O)OCC(=O)NCc2ccc3c(c2)OCO3)c1C	KCNQ2 block -5.8
COc1ccc(NC(=O)CN(C)C(=O)c2ccc(-c3ccccc3Cl)o2)cc1	none (no result: KCNQ2 pot)
COc1cccc(OCC(O)CN2CCc3ccccc3C2)c1 (centres undefined)	none
Cc1cccc(N2CCN(CC(=O)NCc3ccc(Cl)cc3)CC2)c1C	none (no result: KCNQ2 pot)
Cc1ccc(SCc2cn3c(C)csc3n2)cc1	KCNQ2 block -8.1 | KCNQ2 block conf inactive | KCNQ1 spec inactive | CHO Tl ctr inactive
COc1ccccc1C(c1nnnn1Cc1ccccc1)N1CCN(c2nc3ccccc3s2)CC1 (centres undefined)	KCNQ2 block -8.8 | KCNQ2 block conf -31% | KCNQ1 spec inactive | CHO Tl ctr inactive | KCNQ2 inh confirm active
O=C(COC(=O)Cc1cccc(C(F)(F)F)c1)NC1CCS(=O)(=O)C1 (centres undefined)	none (no result: KCNQ2 pot)
O=C(NNC(=S)Nc1ccccc1C(F)(F)F)c1ccc(Br)o1	none
Cc1ccc(N(C)C(=O)c2cc(S(=O)(=O)N3CCCC3)cn2C)cc1	none (no result: KCNQ2 pot)
CC(C)(C)n1nnnc1C(c1cccs1)N1CCCC2(CCCCC2)C1 (centres undefined)	KCNQ2 block -7.45 | KCNQ2 block conf -33.0% | KCNQ1 spec -38.5% | CHO Tl ctr -30.5% | KCNQ2 inh confirm inactive
COc1ccc(NC(=O)CN(C)C(=O)c2cc(-c3ccc(OC)cc3)nc3ccccc23)cc1	none
Cc1ccc(SCC(=O)N(C)CC(=O)Nc2cccc(F)c2)c(C)c1	none (no result: KCNQ2 pot)
Cc1ccc(NC(=S)NNC(=O)C2CC2c2ccc(C)cc2)cc1 (centres undefined)	none (no result: KCNQ2 pot)
O=c1[nH]c2ccc(S(=O)(=O)N3CCCCC3)cc2[nH]c1=O	none
COc1cccc(OCc2cc(C(=O)NCC3CCCCC3)no2)c1	none (no result: KCNQ2 pot)
CC(C)(C)c1nnc(NC(=O)C2CC(=O)N(CCc3ccc(F)cc3)C2)s1 (centres undefined)	none
Cc1cccc(NC(=O)CCCCCN2C(=O)[C@@H]3Cc4ccccc4CN3C2=O)c1	none (no result: KCNQ2 pot)
O=[N+]([O-])c1cccc2nc(-c3ccccc3)c(-c3ccccc3)nc12	KCNQ2 block -7.64 | KCNQ2 block conf -28.0% | KCNQ1 spec inactive | CHO Tl ctr inactive | KCNQ2 inh confirm inactive
COc1ccc(CCNC(=O)[C@@H](NC(=O)N2CC(=O)Nc3ccccc32)C(C)C)cc1OC	none (no result: KCNQ2 pot)
O=C(/C=C/c1ccccc1Br)c1ccc2c(c1)OCO2	KCNQ2 block -6.8 | KCNQ2 block conf inactive | KCNQ1 spec inactive | CHO Tl ctr inactive
C=CCOc1ccc(/C=C/C(=O)OCC(=O)NCc2cccs2)cc1	none (no result: KCNQ2 pot)
